Test results as given in PubChem BioAssay (NCATS).
“And” between values parts separate entries of the source, which are not always exact repeats. Identical values can stand only once. Records with an inconclusive call do not appear. Entries that show only a call come without a potency. The source made the active and inactive calls. The call rests on the fitted dose curve; in most records, active means well fitted curve in the direction sought with a large enough effect; inconclusive means small, poorly fitted or top-dose-only effect, or another doubt; inactive means no such curve, though single readings can be large; an effect the other way counts as inactive or inconclusive.

Tests used:
[1] = UWB1.289 Cancer Cell Toxicity qHTS against the NCATS CANVASS Library (AID 1347347); further: nearly all actives have a fitted effect of over 60% in size; further: potency means the concentration at half of the fitted maximal effect
Summary of the method: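 Cells were seeded at 1000 per well, allowed 4 h at 37 degrees C/5% CO2, then pin-treated with an 11-point compound series. After 72 h, viability was read as CellTiter-Glo luminescence following 15min at room temperature.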

[2] = HPAF-II 24hr Apoptosis Induction qHTS against the NCATS CANVASS Library (AID 1347356)
Summary of the method: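 HPAF-II cells (500/well) exposed to compounds in 11-point series for 24 h at 37 degrees C; caspase-3/7 activity read by Caspase-Glo luminescence after 15 min at room temperature. Doxorubicin titration as control.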

[3] = HPAF-II 12hr Apoptosis Induction qHTS against the NCATS CANVASS Library (AID 1347358)
Summary of the method: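 HPAF-II cells, 500/well in DMEM + 10% FBS, exposed 12 hours at 37 degrees C to compound (11-point). Caspase-Glo 3/7 added for 15 min at room temperature; luminescence reflects caspase-3/7 activity.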

[4] = HPAF-II 18hr Apoptosis Induction qHTS against the NCATS CANVASS Library (AID 1347360)
Summary of the method: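 Caspase-3/7 activation was measured with luminescent Caspase-Glo 3/7 reagent (15 min, RT) in HPAF-II cancer cells (500 cells/well). Before detection, cells had been treated for 18 h at 37 C with compounds (11 points).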

[5] = HEK293 12hr Apoptosis Induction qHTS against the NCATS CANVASS Library (AID 1347361)
Summary of the method: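 HEK293 cells (500/well, DMEM + 10% FBS) were exposed to natural products across an 11-point series for 12 hours at 37 degrees C. Caspase-3/7 activity was then measured with DEVD luciferase luminescence after 15 min at room temperature.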

[6] = tested on: NAD(P)H diaphorase (Clostridium kluyveri); assay: Diaphorse counterscreen qHTS: Assay Interference Panel against the NCATS CANVASS Library (AID 1347362)
Summary of the method: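 Clostridium kluyveri diaphorase in PBS + 0.01% Tween-20 preincubated 15 min with compounds. Resazurin and NADH then added for 5 min at room temperature in the dark; resorufin fluorescence read (ex 525, em 598).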

[7] = molecular target: Luciferin 4-monooxygenase (Photinus pyralis) (UniProt P08659); assay: Firefly luciferase counterscreen qHTS: Assay Interference Panel against the NCATS CANVASS Library (AID 1347363); further: series mostly up to about 57 µM
Summary of the method: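 Purified P. pyralis luciferase (0.04 ug/mL, 4x reagent) added to Tris-acetate buffer with 0.013 mM D-luciferin, 0.013 mM ATP and 13.3 mM Mg-acetate; compounds preincubated 15 min, then luminescence read after 5 min, RT.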

[8] = KB-8-5-11 Cancer Cell Toxicity qHTS against the NCATS CANVASS Library (AID 1347364); further: nearly all actives have a fitted effect of over 75% in size; further: potency means the concentration at half of the fitted maximal effect
Summary of the method: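 KB-8-5-11 cells, 500/well in DMEM + 10% FBS, given compounds in an 11-point series. Incubated 72 h at 37 °C. Viability by CellTiter-Glo luminescence. Confirmation also run with 1 uM tariquidar.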

[9] = KB-3-1 Cancer Cell Toxicity qHTS against the NCATS CANVASS Library (AID 1347366); further: nearly all actives have a fitted effect of over 75% in size; further: potency means the concentration at half of the fitted maximal effect
Summary of the method: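 CellTiter-Glo luminescence measured viability after 72 h at 37C. KB-3-1 cells were seeded at 500 per well in DMEM/10% FBS.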

[10] = qHTS for ATAD5 Agonist screened against the NCATS CANVASS Library (AID 1347367);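 further: luciferase reporter driven by ATAD5 which rises upon DNA damage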; further: potency means the concentration at half of the fitted maximal effect
Summary of the method: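 Genotoxicity via ATAD5-luciferase luminescence after 16 h compound exposure (11-point series) at 37C in HEK293T-ATAD5 cells. CellTiter-Fluor viability read precedes the luminescence read; MMS serves as positive control.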

[11] = J3T Cancer Cell Toxicity qHTS against the NCATS CANVASS Library (AID 1347371); further: potency means the concentration at half of the fitted maximal effect
Summary of the method: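 J3T dog glioma cells, 500 per well, treated 72 h at 37C with compounds (11-point qHTS); viability from ATP content by CellTiterGlo luminescence; bortezomib titration as control.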

[12] = molecular target: Nuclear receptor subfamily 1 group I member 3 (Homo sapiens) (UniProt Q14994); assay: qHTS for Constitutive Androstane Receptor (CAR) Antagonist screened against the NCATS CANVASS Library (AID 1347372); further: potency means the concentration at half of the fitted maximal effect
Summary of the method: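 HepG2 cells stably carrying hCAR and CYP2B6-2.2kb luciferase reporter, 2500 cells/well, compound with 50 nM CITCO agonist for 24hr at 37C. ONE-Glo luminescence measured CAR activity; CellTiter-Fluor read viability.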

[13] = 10-beta competent E. coli microbial cell viability qHTS against the NCATS CANVASS Library (AID 1347376); further: series mostly up to about 46 µM
Summary of the method: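 10-beta competent E. coli (0.2 OD) were exposed overnight at 37C to compounds in an 11-point series. Viability was read as ATP-dependent BacTiter-Glo luminescence after 20 min at room temperature.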

[14] = Inflammasome Signaling qHTS Counterscreen: IL-1-beta AlphaLISA counterscreen against the NCATS CANVASS Library (AID 1347381);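 further: cell-free check with purified IL-1β in medium and no THP-1 cells; series mostly up to about 57 µM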
Summary of the method: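 Cell-free interference check: compounds added to medium spiked with 4 pg purified IL-1β. Anti-IL-1β acceptor beads (6 ug/mL) with 0.6 nM biotinylated antibody added for 1 h at RT, then streptavidin donor beads (24 ug/mL) for 30 min in the dark. AlphaLISA read at 680/615 nm.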

[15] = Cytotoxicity qHTS for assessment of Hepg2 cells membrane integrity screened against the NCATS CANVASS Library (AID 1347387)
Summary of the method: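 HepG2 cells (2000/well) attached overnight, then exposed 5 hr at 37C to compounds in an 11-point series (0.59 nM - 46 uM final). LDH release from damaged membranes read fluorometrically (CytoTox-ONE; 560/590 nm) after 10 min at room temperature.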

[16] = qHTS assay for small molecule disruptors of mitochondrial membrane potential screened against the NCATS CANVASS Library (AID 1347389); further: nearly all actives have a fitted effect of over 60% in size; further: potency means the concentration at half of the fitted maximal effect
Summary of the method: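 HepG2 cells (2,000/well) plated overnight, then exposed to compounds in 11-point qHTS series for 1 h at 37C before 30 min Mito-MPS dye; depolarization read as fall in red aggregate (590 nm) to green monomer (535 nm) fluorescence.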

[17] = Vero-766 cells viability qHTS against the NCATS CANVASS Library: Counterscreen for Zika virus inhibition assay (AID 1347394); further: nearly all actives have a fitted effect of over 60% in size; further: potency means the concentration at half of the fitted maximal effect
Summary of the method: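 CellTiter Glo luminescence measured cytotoxicity after 72 h at 37C in uninfected Vero 766 cells, plated at 1000 cells/well. Compounds were applied in an 11-point series. Wells without cells defined 100% inhibition.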

[18] = Viability qHTS for inhibitors of the SERCaMP assay screened against the NCATS CANVASS Library (AID 1347400); further: nearly all actives have a fitted effect of over 70% in size; further: potency means the concentration at half of the fitted maximal effect
Summary of the method: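 SH-SY5Y-GLuc SERCaMP MJH297-derived cells, 1000/well, plated 4 h, then exposed to compounds in an 11-point qHTS series for 48 h at 37C. Viability read as CellTiter-Glo luminescence.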

[19] = Redox Reaction Profiling qHTS: Assay Interference Panel against the NCATS CANVASS Library (AID 1347401); further: potency means the concentration at half of the fitted maximal effect
Summary of the method: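 Compounds in 11-point series incubated with 5 uM resazurin and 200 uM DTT in 50 mM HEPES pH 7.3, 50 mM NaCl. Resorufin fluorescence (Ex 525/Em 598) read before and after 15 min in the dark.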

[20] = molecular target: Cytochrome P450 2D6 (Homo sapiens) (UniProt P10635); assay: qHTS Assay for Inhibitors and Substrates of Cytochrome P450 2D6 (AID 891); further: potency means the concentration at half of the fitted maximal effect; nearly all actives have a fitted effect of over 60% in size
Summary of the method: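 Human CYP2D6 (5 nM) with 30 uM Luciferin-ME EGE (at Km) in 100 mM KPO4, compound preincubated 10 min, then NADPH regeneration system for 60 min at room temperature. Luciferin read by luminescence; normalized to 1.43 uM quinidine.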

Chain of Nuclear receptor subfamily 1 group I member 3 (Homo sapiens) (Q14994 whole entry, looked up): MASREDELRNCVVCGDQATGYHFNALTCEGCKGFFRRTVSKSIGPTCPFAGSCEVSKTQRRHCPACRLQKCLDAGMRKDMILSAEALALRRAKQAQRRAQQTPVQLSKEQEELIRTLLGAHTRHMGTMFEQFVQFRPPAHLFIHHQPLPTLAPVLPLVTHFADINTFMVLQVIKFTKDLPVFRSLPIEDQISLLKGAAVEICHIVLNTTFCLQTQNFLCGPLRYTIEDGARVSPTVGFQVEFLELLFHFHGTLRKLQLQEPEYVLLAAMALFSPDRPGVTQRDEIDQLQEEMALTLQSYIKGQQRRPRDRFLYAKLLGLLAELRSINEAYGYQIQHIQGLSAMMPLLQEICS
Chain of Luciferin 4-monooxygenase (Photinus pyralis) (P08659 whole entry, looked up): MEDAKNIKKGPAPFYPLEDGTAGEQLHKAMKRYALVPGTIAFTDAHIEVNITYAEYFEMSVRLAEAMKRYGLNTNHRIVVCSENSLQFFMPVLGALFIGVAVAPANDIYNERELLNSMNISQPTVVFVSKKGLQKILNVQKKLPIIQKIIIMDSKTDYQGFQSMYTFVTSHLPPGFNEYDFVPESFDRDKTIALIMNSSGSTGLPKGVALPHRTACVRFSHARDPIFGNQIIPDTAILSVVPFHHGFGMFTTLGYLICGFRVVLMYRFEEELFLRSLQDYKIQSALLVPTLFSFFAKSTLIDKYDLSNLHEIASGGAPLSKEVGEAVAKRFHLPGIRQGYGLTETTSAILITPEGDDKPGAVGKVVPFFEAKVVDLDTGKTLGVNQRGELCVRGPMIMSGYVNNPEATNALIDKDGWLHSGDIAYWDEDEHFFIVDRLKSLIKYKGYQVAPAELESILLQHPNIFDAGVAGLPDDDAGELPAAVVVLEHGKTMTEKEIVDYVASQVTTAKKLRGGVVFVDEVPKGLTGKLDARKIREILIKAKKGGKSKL
Chain of Cytochrome P450 2D6 (Homo sapiens) (P10635 whole entry, looked up): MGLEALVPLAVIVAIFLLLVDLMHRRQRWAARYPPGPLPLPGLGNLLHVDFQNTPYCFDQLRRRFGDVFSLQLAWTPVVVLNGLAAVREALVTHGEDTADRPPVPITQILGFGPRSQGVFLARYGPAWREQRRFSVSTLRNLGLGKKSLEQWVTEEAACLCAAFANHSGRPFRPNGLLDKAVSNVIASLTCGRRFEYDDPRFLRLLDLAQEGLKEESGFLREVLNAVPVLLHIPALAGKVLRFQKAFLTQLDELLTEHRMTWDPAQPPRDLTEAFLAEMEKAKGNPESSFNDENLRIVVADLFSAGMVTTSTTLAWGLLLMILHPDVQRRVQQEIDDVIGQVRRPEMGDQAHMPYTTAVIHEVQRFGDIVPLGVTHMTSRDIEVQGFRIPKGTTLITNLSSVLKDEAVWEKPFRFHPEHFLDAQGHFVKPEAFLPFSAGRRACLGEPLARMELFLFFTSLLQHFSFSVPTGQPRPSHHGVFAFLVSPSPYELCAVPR

SMILES	Potency [1]	outcome [2]	outcome [3]	outcome [4]	Potency [5]	outcome [6]	outcome [7]	Potency [8]	Potency [9]	Potency [10]	Potency [11]	Potency [12]	outcome [13]	outcome [14]	outcome [15]	Potency [16]	Potency [17]	Potency [18]	Potency [19]	Potency [20]
CCC(=O)CCCCC[C@@H]1NC(=O)[C@H]2CCCCN2C(=O)[C@H]([C@@H](C)CC)NC(=O)[C@H](Cc2cn(OC)c3ccccc23)NC1=O	2.11 µM (active)	inactive	inactive	inactive	inactive	inactive	inactive	13.2 µM (active)	1.18 µM (active)	1.86 µM (active)	5.9 µM (active)	2.34 µM (active)	inactive	inactive	inactive	inactive	1.86 µM (active)	3.81 µM (active)	inactive	–
CC[C@@H]1CN2CC[C@@]3(O)C(=Nc4cccc(OC)c43)[C@@H]2C[C@@H]1/C(=C\OC)C(=O)OC	inactive	inactive	inactive	inactive	inactive	inactive	inactive	inactive	inactive	inactive	inactive	inactive	inactive	inactive	inactive	inactive	inactive	inactive	inactive	–
Oc1ccc2c3c1O[C@H]1c4oc5ccccc5c4C[C@]4(O)[C@H](C2)N(CC2CC2)CC[C@@]314	–	–	–	–	–	–	–	–	–	–	–	–	–	–	–	–	–	–	–	1.26 µM (active)
O=C(Cc1ccc(Cl)c(Cl)c1)N1CCCC[C@H]1CN1CCCC1	–	–	–	–	–	–	–	–	–	–	–	–	–	–	–	–	–	–	–	7.94 µM (active) and 2.51 µM (active)
COC(=O)C1=C2Nc3ccccc3[C@@]23CCN2CC(C(C)=O)C1C[C@H]23 (stereo not given in full)	inactive	inactive	inactive	inactive	inactive	inactive	inactive	inactive	inactive	inactive	inactive	inactive	inactive	inactive	inactive	inactive	inactive	inactive	inactive	–
O=C(c1ccccc1O)c1[nH]c(Cl)c(Cl)c1-n1c(C(=O)c2ccccc2O)cc(Cl)c1Cl	3.75 µM (active)	inactive	inactive	inactive	inactive	inactive	inactive	2.64 µM (active)	2.35 µM (active)	inactive	2.96 µM (active)	3.71 µM (active)	inactive	inactive	inactive	0.0933 µM (active)	1.32 µM (active)	19.1 µM (active)	inactive	–
CCCCC[C@@H]1OC(=O)[C@@H](C)N(C)C(=O)[C@H](CCCCC)OC(=O)C(C)N(C)C(=O)[C@H](CCCCC)OC(=O)[C@@H](C)N(C)C(=O)[C@H](CCCCC)OC(=O)C(C)N(C)C1=O (stereo not given in full)	13.3 µM (active)	inactive	inactive	inactive	inactive	inactive	inactive	–	9.35 µM (active)	inactive	–	11.7 µM (active)	inactive	inactive	inactive	4.17 µM (active)	20.9 µM (active)	38.1 µM (active)	inactive	–
CNCCc1ccccc1	inactive	inactive	inactive	inactive	inactive	inactive	inactive	inactive	inactive	inactive	inactive	inactive	inactive	inactive	inactive	inactive	inactive	inactive	inactive	–
CCC[C@H]1CC[C@H]2[C@H](C)CCC[C@H]2N1	inactive	inactive	inactive	inactive	inactive	inactive	inactive	inactive	inactive	inactive	inactive	inactive	inactive	inactive	inactive	inactive	inactive	inactive	–	–
CC(=O)N[C@H]1CCN2CCC[C@H]12	inactive	inactive	inactive	inactive	inactive	inactive	inactive	inactive	inactive	inactive	inactive	inactive	inactive	inactive	inactive	inactive	inactive	inactive	63.2 µM (active)	–
CNCCc1c[nH]c2ccccc12	inactive	inactive	inactive	inactive	inactive	inactive	inactive	inactive	inactive	inactive	inactive	inactive	inactive	inactive	inactive	inactive	inactive	inactive	inactive	–
